The campaign covered roughly 69,000 compounds. About 950 (1.4%) showed an effect of 50% or more. The list comes from a sample in which strong results are over-represented; it also holds similar structures and randomly drawn compounds.
tested on: Mycobacterium tuberculosis; assay: Cornell M. t heat shock assay; assay type: functional, organism-based; design: dose or concentration left out as unconfirmed; note: in the data most compounds retested in dose-response had high values

Point of comparison: Cc1cnn(CC2CN(c3ncnc4ccsc34)CCO2)c1 (stereo not drawn), “Percent Effect” value 28.88%. Against it:
- Cc1cccc(CN2C(=O)CCC23CCNCC3)n1.O=C(O)C(F)(F)F.O=C(O)C(F)(F)F — lower, -5.538%
- COCCN1CCC2(CCCN(c3ncccn3)C2)C1.O=C(O)C(F)(F)F (stereo not drawn) — lower, -80.98%
- CN1CCCC(c2n[nH]c3ncccc23)C1 (stereo not drawn) — lower, -10.45%
- c1cnc(N2CCC(c3n[nH]c4ncccc34)C2)nc1 (stereo not drawn) — lower, -8.956%
- CN1CCC(c2n[nH]c3ncccc23)C1.O=CO (stereo not drawn) — higher, 50.56%
- Cc1ccc(N2CCN(c3ccccc3C)CC2C)nn1 (stereo not drawn) — lower, 2.644%
- Cc1ccccc1N1CCN(c2cc(N(C)C)ncn2)C(C)C1 (stereo not drawn) — lower, 21.52%
- Cc1ccccc1N1CCN(c2ccncn2)C(C)C1 (stereo not drawn) — higher, 56.56%
- Cc1ccc(Nc2nccc(C3CCN(C(=O)CN)C3)n2)nc1.Cl (stereo not drawn) — lower, -1.968%
- COc1cccc(COCC(O)CN(C)c2ccc(C)cc2C)c1 (stereo not drawn) — lower, -34.76%
- Cc1cc(N2CCC(CO)(CC3CCCCO3)CC2)c2ccccc2n1 (stereo not drawn) — lower, -3.721%
- OCC1(CC2CCCCO2)CCN(c2cnc3ccccc3n2)CC1 (stereo not drawn) — higher, 103.4%
- Cc1cc(N2CCC(CO)(CC3CCCCO3)CC2)nc2ccccc12 (stereo not drawn) — lower, 3.069%
- CO[C@@H]1CC[C@H]2[C@H]1OCCN2Cc1ccc(F)cc1.O=C(O)C(F)(F)F — lower, -14.29%
- CCn1cc(NC(=O)CN2CCC(Oc3ccc(F)cc3)CC2)c(C)n1.Cl — lower, -4.397%
- CCCN(C(=O)c1ccccn1)c1nc2c(s1)CCc1c-2cnn1C — higher, 103.2%
- CCCN(C(=O)c1ccncc1)c1nc2c(s1)CCc1c-2cnn1C — higher, 61.93%
- CCCN(C(=O)c1cnc(C)cn1)c1nc2c(s1)CCc1c-2cnn1C — lower, -19.73%
- CCCN(C(=O)c1cnccn1)c1nc2c(s1)CCc1c-2cnn1C — lower, -8.207%
- COCCN(C(=O)c1ccccn1)c1nc2c(s1)CCc1c-2cnn1C — lower, 15.96%
- CCCN(C(=O)c1cccnc1)c1nc2c(s1)CCc1c-2cnn1C — lower, 19.23%
- Cc1nc(N2CCOCC2)nc2c1CCN(Cc1nccn1C)CC2.O=C(O)C(F)(F)F — lower, -4.986%
- O=C(O)C(F)(F)F.O=C(c1cccnc1)N1CCC2(CCN(C(=O)N3CCCC3)CC2)C1 — lower, 2.065%
- CCN1Cc2nccn2CC(COCc2csc(C)n2)C1.O=C(O)C(F)(F)F.O=C(O)C(F)(F)F (stereo not drawn) — higher, 34.39%
- CN1C(=O)CC(c2ccccc2)C12CCN(CCO)CC2.O=C(O)C(F)(F)F (stereo not drawn) — lower, 13.27%
- Cl.O[C@@H]1CN(Cc2cccc(F)c2)CC[C@H]1NCc1ccccn1 — lower, 14.29%
- CCOc1ccc2c(c1)CN(Cc1nc3c(cnn3C)c(=O)[nH]1)CC2 — lower, -1.196%
- COc1ccc2c(c1)CN(Cc1nc3ccsc3c(=O)[nH]1)CC2 — higher, 63.99%
- COc1ccc2c(c1)CN(Cc1nc3c(cnn3C)c(=O)[nH]1)CC2 — lower, -0.696%
- Fc1cnc(N2C[C@@H](OCC3CCOCC3)[C@H]3OCCC[C@H]32)nc1.O=C(O)C(F)(F)F — higher, 41.59%
- CC(C)N1CCc2nnc(COc3cncnc3)n2CC1.O=C(O)C(F)(F)F — lower, -11.8%
- CO[C@H]1CCN(C(=O)c2ccsc2)[C@@H]2CN(CC3CC3)C[C@H]12.O=C(O)C(F)(F)F — lower, -4.831%
- Cc1cccc(N2CCOCC3(C2)CN(c2ccoc2)C(=O)CO3)n1.O=C(O)C(F)(F)F (stereo not drawn) — higher, 36.14%
- CN(C)[C@@H]1CN(C(=O)Cc2ccsc2)[C@@H]2CCCO[C@H]12.O=C(O)C(F)(F)F — lower, 1.941%
- c1ccc2sc(N3CCCN(c4ncnc5c4CCNC5)CC3)nc2c1 — higher, 53.45%
- Cc1ncnc(N2CCCN(c3nc4ccccc4s3)CC2)c1C — lower, 10.22%
- c1ccc2sc(N3CCN(c4ncnc5c4CCC5)CC3)nc2c1 — lower, -9.42%
- O=C(c1ccco1)N1C(CN2CCOCC2)[C@]2(O)CC[C@H]1CC2 (stereo partly drawn) — higher, 30.59%
- c1ccc(CO[C@@H]2CN(Cc3ccoc3)[C@@H]3COC[C@@H]32)nc1 — higher, 52.89%
- Fc1ccc(CN2C[C@@H](OCc3ccccn3)[C@H]3COC[C@H]32)cc1.O=C(O)C(F)(F)F.O=C(O)C(F)(F)F — lower, 25.12%
- Cc1nc(CO[C@@H]2CN(Cc3ccccn3)[C@@H]3COC[C@@H]32)cs1 — lower, -33.39%
- Cc1nc(C2CCNC2)nc2c1CCC(=O)N2C.Cl (stereo not drawn) — lower, 7.271%
- Br.O=C(O)c1csc(NCCc2ccccc2)n1 — higher, 78.91%
- O=C(NCCc1ccccc1)NCC(O)c1cccs1 (stereo not drawn) — lower, 20.6%
- CN1CC(=O)c2sc(NCCc3ccccc3)nc2C1 — lower, -13.74%
- COCCNC(=O)c1cc(-c2cc[nH]n2)n2ccccc12.O=C(O)C(F)(F)F — lower, -6.749%
- O=C(O)C(F)(F)F.O=C(O)C(F)(F)F.O=C(O)C(F)(F)F.c1cncc(CN2CCC3(COCCN(C4CCOCC4)C3)C2)c1 (stereo not drawn) — lower, -18.23%
- O=C([C@@H]1CCCO1)N1CCOCC2(CCN(Cc3cccnc3)C2)C1 (stereo partly drawn) — higher, 51.35%
- O=C(C1CCCO1)N1CCC2(CC1)COCCN(Cc1cccnc1)C2.O=C(O)C(F)(F)F.O=C(O)C(F)(F)F (stereo not drawn) — lower, -5.406%
- Cc1ccc(N2CCC3(CCN(C(=O)c4ccoc4)CC3)CC2)nn1.O=C(O)C(F)(F)F — lower, -13.67%
- CS(=O)(=O)NCc1cn2c(n1)CN(Cc1cccnc1)CC2.O=C(O)C(F)(F)F.O=C(O)C(F)(F)F — higher, 42.6%
- CN1CCC(c2nc3ccc(-c4cccc(F)c4)cn3n2)CC1.O=C(O)C(F)(F)F — lower, 3.867%
- O=C(Nc1ccc(F)cc1)C1CSCN1 (stereo not drawn) — higher, 55.12%
- O=C(Nc1ccc(F)cc1)C1CCc2ccccc2N1 (stereo not drawn) — lower, 1.641%
- Cc1csc2c(N3CCNC(C(=O)Nc4ccc(F)cc4)C3)ncnc12 (stereo not drawn) — lower, 27.39%
- CNc1ncc(-c2ccc(NC(=O)[C@@H]3CCCCN3)cc2)cn1 — lower, -9.316%
- Cl.N#Cc1ccc(NC(=O)C2CSCN2)cc1 (stereo not drawn) — higher, 75.04%
- Nc1ncc(-c2ccc(NC(=O)[C@@H]3CCCCN3)cc2)cn1 — lower, -9.095%
- Cc1ccc(C(=O)N2[C@@H]3CC[C@H]2CN(C)C(=O)C3)c(=O)[nH]1 — lower, -6.73%
- O=C(O)C(F)(F)F.O=C([C@@H]1C[C@@H]2CCN(Cc3ccc4c(c3)OCO4)C[C@@H]2O1)N1CCCC1 — lower, -15.24%
- CC(C)COC[C@@H]1CC[C@H]2[C@H](CCN2C(=O)c2ccncc2F)O1.O=C(O)C(F)(F)F — lower, -34.7%
- CCn1c(CN(C)Cc2cnc(C)s2)nc2c(F)cccc21 — lower, -32.12%
- Cc1ncc(CN(C)Cc2nc3cc(Cl)ccc3n2C)s1 — higher, 61.31%
- Cn1c(CCNc2nccnc2C#N)nc2cc(Cl)ccc21 — lower, -3.646%
- O=C(O)C(F)(F)F.O=C(O)C(F)(F)F.c1ccc(CO[C@@H]2CC[C@H]3[C@H]2OCCN3Cc2ccsc2)nc1 — lower, -28.68%
- COc1cccc(CN2CCCC2c2c(C)nn(C)c2C)c1 (stereo not drawn) — lower, 27.85%
- COc1cccc(CN2CCCC2c2cncc(Nc3nncs3)n2)c1 (stereo not drawn) — higher, 104.6%
- CNc1cncc(C2CCCN2Cc2ccccn2)n1 (stereo not drawn) — lower, -4.503%
- COc1cccc(CN2CCCC2c2ccc[nH]2)c1 (stereo not drawn) — lower, -7.682%
- CNc1cncc(C2CCCN2Cc2cccc(C)n2)n1 (stereo not drawn) — lower, 0.9246%
- Cc1ccccc1CN1CCCC1c1cncc(Nc2nncs2)n1 (stereo not drawn) — higher, 103.1%
- CNc1cncc(C2CCCN2Cc2ccccc2OCC(=O)O)n1 (stereo not drawn) — lower, 2.446%
- Cc1cccc(CN2CCCC2c2cncc(Nc3nncs3)n2)c1 (stereo not drawn) — higher, 96.91%
- CNc1cncc(C2CCCN2Cc2ccnc(C)n2)n1 (stereo not drawn) — lower, -20.32%
- Cc1cccc(C(=O)N2C[C@@H](C)[C@@]3(CCN(c4ccsc4)C3=O)C2)n1.O=C(O)C(F)(F)F — lower, 5.09%
- c1ccc(CO[C@H]2C[C@@H]3CN(Cc4cccnc4)C[C@@H]3C2)cc1 — lower, -10.82%
- c1nc(N2CCOC(Cn3cncn3)C2)c2sccc2n1 (stereo not drawn) — lower, -23.67%
- c1cnn(CC2CN(c3ncnc4ccsc34)CCO2)c1 (stereo not drawn) — higher, 105.5%
- C[C@H](N)Cn1nc(-c2cccs2)oc1=O.Cl — lower, -14.47%
- Cn1nc(CN2CCCCC(N)C2)c2c(Cl)cccc21 (stereo not drawn) — lower, -3.376%
- Cn1nc(CN2CCCN(C3CCCC3)CC2)c2c(Cl)cccc21 — higher, 57.91%
- C[C@@H]1CN(C2CCN(Cc3nn(C)c4cccc(Cl)c34)CC2)C[C@H](C)O1 — lower, -2.477%
- Cc1ccc(C(=O)N2CCC3(CC2)CC(c2cnn(C)c2)CO3)cn1.O=C(O)C(F)(F)F (stereo not drawn) — lower, -3.038%
- NC(=O)N1CC[C@H](O)[C@@H]1Cc1cccnc1.O=C(O)C(F)(F)F — lower, -3.918%
- COC(=O)CSc1nnc(CCNC(=O)OC(C)(C)C)o1 — lower, 12.63%
- C=C(C)CSc1nnc(CCNC(=O)OC(C)(C)C)o1 — higher, 54.16%
- CCN(CC)C(=O)CSc1nnc(CCNC(=O)OC(C)(C)C)o1 — lower, 3.451%
- O=C(O)C(F)(F)F.O=C(c1ccco1)N1CCO[C@@H]2CN(CC3CC3)CC[C@@H]2C1 — lower, -6.108%
- CC(C)CN1CC[C@H](c2nnc(COc3ccc(F)cc3)o2)C1 — lower, 15.46%
- Cc1ccc(CN2CC[C@H](c3nnc(COc4ccc(F)cc4)o3)C2)o1 — higher, 102.2%
- Fc1ccc(OCc2nnc([C@H]3CCN(Cc4ccncc4)C3)o2)cc1 — higher, 43.75%
- Cc1nn(C)c(C)c1S(=O)(=O)N1CC[C@H]2O[C@@H](C)C[C@H]2C1.O=C(O)C(F)(F)F — lower, 4.759%
